Experimental data taken from PubChem BioAssay (Tox21).
Several values for one entry are separate records, joined by “and”; a condition that tells them apart may be missing. Equal entries are not always repeated. Records with an inconclusive call do not appear. Where a call stands in place of a potency, no number is given. A number with no mark means an inactive call. Activity calls are given as the source filed them. Calls come from the whole dose curve; as a rule, active = well fitted cell-killing curve with a large enough effect in the repeat runs; inconclusive = weak or mixed curves, or effect the other way; inactive = no such curve, though single readings can be large or run the other way.

test: Caspase-3/7 induction in CHO-K1 cells by small molecules, qHTS cell viability counter screen (AID 1346979); conditions: CellTiter-Fluor fluorescence, 17 h; series mostly up to 92.4 µM; note: nearly all actives have a fitted effect of over 35% in size
Description: National Center for Advancing Translational Sciences [NCATS]
NIH Chemical Genomics Center [NCGC]
U.S. Environmental Protection Agency [EPA]
National Institutes of Environmental Health Sciences [NIEHS]
National Toxicology Program [NTP]
U.S. Food and Drug Administration [FDA]
Apoptosis is a process of programmed cell death and plays a central role in the development of multicellular organisms. It is a highly regulated process and induces cell death by activating caspases, which are the members of cysteine aspartic acid-specific protease (caspase) family. Caspases involved in apoptosis are classified by their mechanism of action as initiator caspases (caspase-2, -8, -9 and -10) and executioner caspases (caspase-3, -6, and -7). Inhibition of apoptosis results in number of cancers, autoimmune diseases, inflammatory diseases and viral infection. To identify small molecule compounds that induce apoptosis, a homogeneous, luminescent Caspase-Glo 3/7 assay was used. Wild type CHO-K1 cells were used to screen Tox21 libraries for identifying caspase-3/7 activity inducers. Also cytotoxicity of the compounds was tested in parallel by measuring the cell viability using CellTiter-Fluor assay system in the same wells.
Tox21 Assay Protocol Summary:
CHO-K1 cells were dispensed at 1,500 per well in 5uL of culture medium into white solid bottom 1536-well plates (Corning Life Sciences, Corning, NY) using a Multidrop Combi (Thermo Scientific, Waltham, MA) dispenser. The assay plates were incubated at 37 C and 5% CO2 for 5hr, and then 23nL of compounds dissolved in DMSO and positive control were transferred using a Pintool station (Wako, San Diego, CA). The assay plates were incubated at 37C and 5% CO2 for 17hr. For cytotoxicity read, after 16hr incubation at 37C, 1uL CellTiter-Fluor reagent (Promega Corporation, Madison, WI) was added to each well of the assay plates using Flying Reagent Dispenser (FRD, Aurora Discovery, San Diego, CA). After 1hr incubation at 37C and 5% CO2, the fluorescence signal was quantified using a ViewLux plate reader (PerkinElmer, Shelton, CT).
Potency is the fitted concentration of half-maximal effect.

Row | Compound | Potency | activity change, negative = cytotoxicity
1 | Cc1ccc(-n2[nH]c(C)c(N=Nc3cccc(-c4cccc(C(=O)O)c4)c3O)c2=O)cc1C | 26.6 µM (active) | –
2 | CC(C)CCOCCC(C)C | inactive | –
3 | COc1cc(C=C2CCC/C(=C\c3ccc(O)c(OC)c3)C2=O)ccc1O | 29.8 µM (active) | –
4 | CCCCCCCCCCCCCCCCCO | – | 11.2% [at 19 µM]
5 | CCCCCCCOC(=O)c1ccc(O)cc1 | 61.2 µM (active) and 61.1 µM (active) | –
6 | CCCCCCCCCCOCC(O)CN (stereo not given) | 33.5 µM (active) | –
7 | CCCCCCC(C)OC(=O)COc1nc(F)c(Cl)c(N)c1Cl (stereo not given) | inactive | –
8 | CN(Cc1cc(Br)cc(Br)c1N)C1CCCCC1 | inactive | –
9 | COc1ccc(C#N)cc1 | inactive | –
10 | CCCCCCCCC(C)=O | inactive | –
11 | C#CC(O)CCC (stereo not given) | inactive | –
12 | NC(=O)c1nc(-c2cccc(-c3cc(F)ccc3OCC(F)(F)C(F)(F)F)c2)n[nH]1 | 54.5 µM (active) | –
13 | CCCCC(CC)COC(=O)c1ccc(O)cc1 (stereo not given) | 54.3 µM (active) and 61.1 µM (active) | –
14 | COC(=O)CC#N | inactive | –
15 | CCCCCCCC/C=C/CCCOC(C)=O | inactive | –
16 | Cc1c(C(=O)O)cccc1[N+](=O)[O-] | inactive | –
17 | NC(=O)C(=O)N/N=C/c1ccc([N+](=O)[O-])o1 | 23.7 µM (active) | –
18 | Brc1ccccn1 | inactive | –
19 | CC1CNCC(C)O1 (stereo not given) | inactive | –
20 | CCOC(=O)CC(C)O (stereo not given) | inactive | –

Row | Compound | Potency | activity change, negative = cytotoxicity
21 | CSc1ccc2c(c1)N(CCC1CCCCN1C)c1ccccc1S2 (stereo not given) | 15.3 µM (active) and 29.8 µM (active) | –
22 | CC(C)(C)CC(C)(C)c1ccccc1O | 61.4 µM (active) | –
23 | COc1ccccc1C=O | inactive | –
24 | COCC(=O)O[C@]1(CCN(C)CCCc2nc3ccccc3[nH]2)CCc2cc(F)ccc2[C@@H]1C(C)C | 29.8 µM (active) | –
25 | Oc1c(Br)cc(Br)c2cccnc12 | 23.7 µM (active) | –
26 | CCCCOC(=O)C(C)CC (stereo not given) | inactive | –
27 | O=C1NC2CCCCN2C12CCN(CCCN1c3ccccc3CCc3ccc(Cl)cc31)CC2 (stereo not given) | 26.6 µM (active) | –
28 | CC(=O)C=O | inactive | –
29 | C=C[C@](C)(O)CC[C@@H]1[C@@]2(C)CCCC(C)(C)[C@@H]2CC[C@@]1(C)O | 54.5 µM (active) | –
30 | CCCC(C)CCC(C)=O (stereo not given) | inactive | –
31 | Cn1cccc1 | inactive | –
32 | CC(=O)OC(OC(C)=O)c1ccc([N+](=O)[O-])o1 | 15.6 µM (active) | –
33 | C/C=C/C(=O)Oc1c(CCCCCC(C)C)cc([N+](=O)[O-])cc1[N+](=O)[O-] | 15.4 µM (active) | –
34 | O=Cc1ccc(F)cc1 | inactive | –
35 | CCC(C)C(=O)OC (stereo not given) | inactive | –
36 | CC(C)(C)c1n[nH]c(=O)n(N)c1=O | inactive | –
37 | CCOC(OCC)C(=O)c1ccccc1 | inactive | –
38 | CCN=C1C=CC(=C(c2ccc(N(CC)CC)cc2)c2ccc(N(CC)CC)cc2)c2ccccc21 | 0.963 µM (active) | –
39 | CS(C)(=O)=O | inactive | –
40 | O=C(Oc1ccccc1)c1cccc(C(=O)Oc2ccccc2)c1 | 51.2 µM (active) | –
